High-throughput results: PubChem BioAssay, National Center for Advancing Translational Sciences (NCATS)
ELG1 DNA repair: ELG1-dependent DNA repair inhibition. Potency, µM (doses to about 46.1 µM), for the others: at the top dose activity change, negative = inhibition, usual class: inhibitors. hit rate 2.3% among 330,000. AID 504467. HEK293T ELG1-luciferase reporter, luminescence, 16 h; DNA damage induced by 5-fluorouridine; note: potency is the fitted concentration of half-maximal effect; nearly all actives have a fitted effect of over 55% in size
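Reporter activity after DNA damage by 5-fluorouridine is monitored. Compound-treated cells incubate 16 hr at 37 °C, then ONE-Glo is added for 30 min before luminescence reading.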
IL-1B inflam inh: inflammasome signaling inhibition, IL-1 beta readout. THP-1 LPS/ATP IL-1B secretion, AlphaLISA, 16 h; hits give low values. activity change, % at 57.5 µM. hit rate 4.7% among 360,000; in the data active = activity change below about -50%; inconclusive = mostly about -30% to -49%
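THP-1 cells pretreated 1 hr with compounds (up to 57.5 uM final), then stimulated with LPS (250 ng/mL final) plus ATP (1.25 mM final); secreted IL-1B measured by AlphaLISA after 16 hr, decreased signal indicating inhibition.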
DT40 TDP1 CPT: growth inhibition of DT40 Tdp1-/-;hTDP1 cells with camptothecin (screen for TDP1 inhibitors). chicken DT40 Tdp1-/-;hTDP1 cells + 20 nM CPT, ATP luminescence, 48 h. Potency, µM (titrated, usually from 46.2 µM), for the others: top-dose activity change, negative = growth inhibition, actives largely listed as inhibitors. hit rate 12% among 420,000; note: potency is the fitted concentration of half-maximal effect; nearly all actives have a fitted effect of over 55% in size
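Chicken DT40 Tdp1-/- cells complemented with human TDP1, 400 cells/well, exposed to compounds plus 20 nM camptothecin for at least 48 h at 37 C; viability read as ATP content by CellTiter-Glo luminescence.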
TDP1 cell noCPT: qHTS for Inhibitors of human tyrosyl-DNA phosphodiesterase 1 (TDP1): qHTS in cells in absence of CPT. DT40 Tdp1-/- hTDP1 cells, no CPT, ATP luminescence, 48 h. AID 686978, 2013. hit rate 15% among 420,000. Potency, µM (doses to about 46.2 µM), for inactives: top-dose activity change, negative = growth inhibition, usual class: inhibitors; note: potency is the fitted concentration of half-maximal effect; nearly all actives have a fitted effect of over 55% in size
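Growth kinetics read by CellTiter-Glo luminescence after ≥48 hr at 37 °C. Cells: DT40 Tdp1-/- stably carrying human TDP1, 400 per well, compound exposure in the absence of CPT (DMSO vehicle).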
HT1080-NT tox: kills 2HG-producing HT-1080-NT fibrosarcoma cells | HT-1080-NT fibrosarcoma viability, CellTiter-Glo ATP luminescence, 48 h | Potency, µM (titrated, usually from 46.1 µM), for the others: top-dose activity, negative = less viability, most hits filed as cytotoxic | hit rate 1.6% among 360,000 | AID 686970;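 note: NT is the 2HG producing partner of a matched IDH1 knockdown line; potency is the fitted concentration of half-maximal effect; 0% = DMSO-treated cells and -100% = media-only wells without cells; nearly all actives have a fitted effect of over 55% in size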
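HT-1080-NT fibrosarcoma cells (2HG-overproducing), 750 cells/well in RPMI with 5% FBS, dosed after 2 h and incubated 48 h at 37C. CellTiter-Glo luminescence normalized to DMSO and no-cell wells; concentration-response curves fitted and classed.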
HT1080 IDH1KD tx: HT-1080 IDH1 knockdown cell toxicity (counter line); HT-1080 IDH1 knockdown viability, ATP luminescence, 48 h; Potency, µM (doses to about 46.1 µM), inactives show at the top dose activity, negative = toxicity, hits mostly cytotoxic; hit rate 2% among 360,000; AID 686971;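 note: potency is the fitted concentration of half-maximal effect; 0% = DMSO wells and -100% = cell-free medium wells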
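Viability of IDH1-knockdown HT-1080 fibrosarcoma cells was assessed by CellTiter-Glo after 48 h at 37 °C with titrated compound; concentration-effect curves were classified by fit quality and response size.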
Active calls of the source: *; ? = inconclusive; · = no result shown; [ ] = dose if it differs, or a comment. Hits are enriched below; roughly 19% of the tested compounds scored in any of these assays. Unless noted, calls come from the whole dose curve; as a rule, active = well fitted curve in the direction sought with a large enough effect; inconclusive = small, poorly fitted or top-dose-only effect, or another doubt; inactive = no such curve, though single readings can be large; an effect the other way counts as inactive or inconclusive. Unless noted, % is set by controls: 0 for no effect and ±100 for the full control effect.

SMILES	ELG1 DNA repair	IL-1B inflam inh	DT40 TDP1 CPT	TDP1 cell noCPT	HT1080-NT tox	HT1080 IDH1KD tx
COc1ccc(NC(=S)N2CCN(Cc3cccc(F)c3)CC2)c(OC)c1	-2.0%	26.1	23.1µM*	20.6µM*	10.5%	8.5%
COc1c2ccoc2c(OC(C)=O)c2oc(C)cc(=O)c12	-1.0%	-50.7*	-21.6%	?	-7.4%	-9.7%
CCOc1ccc(-c2csc3ncn(-c4ccc(OC)cc4)c(=O)c23)cc1	?	?	?	16.4µM*	-14.8%	-20.7%
Cc1ccc(C2=NC3(CCCCC3)N=C2SCC(=O)Nc2ccc3c(c2)OCCO3)cc1	?	-93.2*	20.6µM*	?	?	-23.6%
Cc1cccc(OCc2cc(=O)n3c4c(sc3n2)CCCC4)c1C	·	·	-1.6%	-23.3%	·	·
C[C@@H]1OC(C2CCCCC2)N(C)[C@H]2C[C@H]3c4[nH]c5ccccc5c4CCN3C[C@@H]12 (stereo partly specified)	·	-10.9	20.6µM*	?	-8.1%	-12.4%
Cc1ccc(Cn2c(C)c(CNC(C)c3ccccc3)c(C(=O)O)c2C)cc1 (stereo unspecified)	·	·	?	25.9µM*	·	·
CC(C)=CCc1cc([C@@H]2CC(=O)c3ccc(O)c(CC=C(C)C)c3O2)ccc1O	·	-21.9	?	?	-0.6%	?
CCCCSCCCNC(=O)c1ccc2c(c1)N(CC)C(=O)c1ccccc1S2=O (stereo unspecified)	-16.3%	-12.3	18.4µM*	?	-0.9%	0.7%
COc1ccccc1NS(=O)(=O)c1cccc(C(=O)NNC(=O)c2ccc(O)c(Cl)c2)c1	9.3%	25.1	-2.1%	-9.2%	1.7%	0.4%
COc1ccc(C2=NN(C(C#N)c3ccc(OC)c(OC)c3)C(c3ccccc3)C2)cc1 (stereo unspecified)	?	-22.1	?	20.6µM*	-25.1%	-15.1%
Cc1ccc(NC(=O)C2CCC2)cc1S(=O)(=O)N1CCCCCC1	-24.6%	-7.6	?	25.9µM*	-2.4%	-4.5%
COc1ccc(C/C(C)=N/NC(=S)Nc2ccc(Cl)cc2)cc1	-4.0%	44.5	14.6µM*	11.6µM*	-23.1%	-16.7%
COc1ccc(NC(=O)c2cccc(NC(=O)c3ccccc3)c2)c(OC)c1	?	-5.3	-12.2%	?	-2.1%	-19.8%
O=C(c1cccc(F)c1)N1CCC[C@@]2(CCN(c3ncccn3)C2)C1	·	·	3.4%	-4.2%	·	·
CCOc1ccc(Oc2nc(NCC(C)C)nc(OC)n2)nn1	?	0.0	13.9%	-11.9%	0.9%	2.3%
COc1cc(S(=O)(=O)N2CCN(Cc3ccc4c(c3)OCO4)CC2)ccc1NC(C)=O	-2.2%	·	·	·	·	·
CCOc1ccc(NC(=O)Cn2cc(C(=O)c3ccc(F)cc3)c(=O)c3cc4c(cc32)OCO4)cc1	·	·	-27.6%	-26.9%	·	·
O=c1c2nnn(-c3ccccc3)c2ncn1C/C=C/c1ccccc1	6.6%	-3.7	-25.1%	25.9µM*	-7.2%	-2.4%
CCSc1nc(C2CC2)cc(-c2cccs2)c1C#N	?	14.0	-27.5%	?	4.7%	2.5%
C[C@H](CO)N1C[C@H](C)[C@@H](CN(C)S(=O)(=O)c2ccccc2)Oc2ccc(NC(=O)CCC(F)(F)F)cc2C1=O	-0.2%	-16.2	20.6µM*	-29.6%	3.8%	12.7%
CCOc1ccc(/C=N/NC(=O)NC23CC4CC(CC(C4)C2)C3)cc1O	?	-15.8	?	?	-15.0%	-22.1%
CC(=O)NCCNC(=O)c1ccc(-n2c(C)ccc2C)cc1	?	-75.7*	-15.7%	-29.3%	-8.9%	-6.4%
COc1cc(OC)cc(C(=O)N[C@H](C(=O)NC23CC4CC(CC(C4)C2)C3)C(C)C)c1	-6.4%	32.7	29.1µM*	?	-25.0%	-21.6%
Cc1cccc(C(=O)NNC(=O)c2ccccc2C)c1	?	-6.6	1.0%	0.4%	1.4%	12.6%
SMILES	ELG1 DNA repair	IL-1B inflam inh	DT40 TDP1 CPT	TDP1 cell noCPT	HT1080-NT tox	HT1080 IDH1KD tx
CC1(C(=O)NCCc2c[nH]c3ccccc23)C=CCN1C(=O)c1ccccc1 (stereo unspecified)	15.2%	17.2	-22.4%	1.7%	9.7%	16.8%
CC(=O)CC1(OC(C)=O)C(=O)N(C)c2ccccc21 (stereo unspecified)	?	?	3.66µM*	2.91µM*	-21.8%	?
COc1ccc(C)cc1NC(=O)CN1CCN(c2ccccc2F)CC1	?	-4.2	?	13µM*	-3.8%	-1.6%[9.24 µM]
COc1ccc(S(=O)(=O)N2CCCCCC2)cc1C(=O)N(C)Cc1ccco1	9.6%	-0.6	25.9µM*	18.4µM*	-0.5%	2.8%
Cc1ccc(NC(=O)CSc2ncccn2)cc1S(=O)(=O)N1CCOCC1	?	9.2	-13.2%	-2.5%	4.0%	12.8%
CCc1ccc(NC(=O)C(=O)NCCc2csc(-c3ccc(C(F)(F)F)cc3)n2)cc1	·	·	-19.3%	?	·	·
COc1cc(/C=C2/C(=O)NN(c3cccc(F)c3)C2=O)ccc1OC(=O)c1ccco1	?	-7.8	?	16.4µM*	-5.6%	1.1%
Cc1ccc2cc(CN(CCN3CCOCC3)Cc3nnnn3Cc3ccco3)c(=O)[nH]c2c1C	-14.8%	-2.1	?	-24.5%	4.4%	7.2%
COc1ccc(/C=C/C(=O)Nc2cc(C)nn2-c2nc3ccccc3[nH]2)cc1	?	-5.6	?	18.4µM*	-7.6%	-5.8%
O=C(Cc1ccc(S(=O)(=O)N2CCOCC2)s1)N(Cc1ccccc1)c1ccccc1	?	-7.5	?	20.6µM*	4.0%	4.9%
CN1N=C(C(=O)N2CCOc3ccc(CN4CCCC(C(=O)c5cccnc5)C4)cc3C2)CCC1=O (stereo unspecified)	·	·	3.8%[9.04 µM]	?	·	·
